Bioassay records as filed in PubChem.
HIV TAR-Tat: TAR RNA-Tat peptide displacers, HIV-1, primary screen, biochemical, FRET, FAM/TAMRA-labeled Tat; HIV-1 TAR RNA, Tat peptide displacement FRET; hits give high values; z-score (concentration not given with the values); actives 0.6% (n = 100,000); active = z-score of 3 or more in at least 2 runs
CDC25B-CDK2 inh: primary biochemical HTRF screen for blockers of M-phase inducer phosphatase 2 binding to CDK2/cyclin A; P30305+P24941; HTRF CDC25B-CDK2/CyclinA binding, anti-His/anti-Flag; hits give high values; z-score (test concentration not listed); actives 0.72% (n = 94,000); AID 1259370, 2018; in the data active = z-score above about 3.2
Numbers without * were called inactive; / = no result shown; ! = not active in a repeat. Sampled rows, rich in hits. Any-hit rate of the full collection: about 0.9%.

SMILES | HIV TAR-Tat | CDC25B-CDK2 inh
COc1cccc(C2CC(=O)N3CN(Cc4ccccc4)CSC3=C2C#N)c1OC (stereo not given) | -0.36 | 5.5*
CCOc1cc(C2CC(=O)N3CN(c4ccc(C)cc4)CSC3=C2C#N)ccc1O (stereo not given) | 3 | 3.2*
Oc1ccccc1CNc1nc2c(s1)CCc1ccccc1-2 | 1.1 | -1.5
CN1C(C(=O)NCc2ccccn2)=CC(c2ccco2)=NS1(=O)=O | -0.67 | -0.13
FC(F)(F)C(=C(NC(=S)N1CCCCCC1)C(F)(F)C(F)(F)F)C(F)(F)F | / | 5.7*
COc1ccc(Nc2cc(N3CCC(=O)CC3)c3noc4c3c2C(=O)c2ccccc2-4)cc1 | -0.22 | 0.9
CCOC(=O)c1c(C)[nH]c(C)c1S(=O)(=O)Nc1ccc(F)c(Cl)c1 | 1.6 | /
CCOC(=O)c1nn(-c2ccc(Cl)cc2)c(=O)c2c(N)scc12 | -3 | 18*
CC(C)CCNC(=O)CN1Cc2ccccc2C1=O | -0.54 | /
Cn1c(C(=O)Nc2ccc(Oc3ccccc3)cc2)cc2c(=O)n3ccccc3nc21 | 1.2 | /
Cn1c(CSc2ccccc2)n[nH]c1=S | / | -0.72
CC(=O)Oc1ccc(Cl)cc1C1=NN(C(C)=O)C(c2cccnc2)O1 (stereo not given) | 2.5 | /
Cc1c(C(=O)O)sc2ncnc(N3CCN(c4ccccc4)CC3)c12 | 29* | /
Oc1ccc(CN2CCN(c3ccccc3)CC2)c2cccnc12 | 2.1 | /
Clc1ccc(Cc2nnc3sc(/C=C/c4ccco4)nn23)cc1 | 19* | 4.2*
Cc1ccc(-c2c(Nc3ccc(C(C)C)cc3)c(=O)c2=O)cc1 | 1.3 | /
CCNC(=O)c1cn2c3c(ccc(Cl)c3c1=O)OC(C)C2 (stereo not given) | 5.3 | /
Cc1ccc(-c2ccc(=O)[nH]n2)cc1S(=O)(=O)Nc1ccc(F)cc1F | 0.46 | 0.15
Cc1sc2ncn(CC(=O)N3CCCC3)c(=O)c2c1S(=O)(=O)N1CCCCC1 | / | 0.27
Oc1c(CN2CCN(Cc3ccc4cccnc4c3O)CC2)ccc2cccnc12 | 9.4* | -4.2
CCCOC(=O)C1=C(C)NC2=C(C(=O)CC(C)(C)C2)C1c1ccc(O)c(OC)c1 (stereo not given) | 0.63 | -2.5
COc1ccc(C(Nc2cc(C)ccn2)c2ccc3cccnc3c2O)cc1O (stereo not given) | / | -5.1
O=C(NNc1cc(C(F)(F)F)nc2ccccc12)Nc1ccccc1 | / | 0.86
Cc1nc(-c2ccc(C)c(S(=O)(=O)Nc3ccc(F)cc3)c2)cs1 | 1.9 | /
C=CCSc1nc2c(c(=O)[nH]1)C(c1cc(F)cc(F)c1)CC(=O)N2 (stereo not given) | -0.27 | -1.4
SMILES | HIV TAR-Tat | CDC25B-CDK2 inh
Nc1ccc(O)c(C(=O)O)c1 | 21* | /
N#CC1=C2SCN(c3cccc(Cl)c3)CN2C(=O)CC1c1cccc(F)c1 (stereo not given) | -1.7 | 8.4*
CCc1ccc(C(=O)c2cnc3cc4c(cc3c2N2CCCC2)OCO4)cc1 | -0.89 | -0.75
CN1C(=O)CSc2ccc(NC(=O)NCc3ccc(F)cc3)cc21 | -0.54 | 1.9
COC(=O)c1[nH]c2sc3c(c2c1-n1cccc1)CCCC3 | 1.6 | 13*
CCCNC(=S)Nc1ccc2nc3c4ccccc4c4ccccc4c3nc2c1 | / | 11*
COc1ccc(NC(=O)c2sc(=S)n3c2[nH]c(=O)c2ccccc23)cc1OC | 3.6 | /
Cc1cc(N2CCC(NC(=O)Nc3ccc(F)cc3F)CC2)n2ncnc2n1 | 0.38 | -0.85
COC(=O)c1cc2oc3ccccc3c2n1CC(=O)NCc1ccco1 | 8* | 4.1
Cc1ccc2nc(CCc3ccc(NS(=O)(=O)c4c(C)nn(C)c4C)cc3)[nH]c2c1 | 0.47 | /
COc1cc(C2CC(=O)N3CN(c4ccc(F)cc4)CSC3=C2C#N)ccc1O (stereo not given) | 29* | 3.3*
CN1C(C(=O)NC2CCCCC2)=CC(c2ccco2)=NS1(=O)=O | 1.8 | -1.5
CC1CCc2c(sc3c2CSC(C(=O)Nc2ccccc2F)=C3)C1 (stereo not given) | -2.4 | /
Cn1c(C(=O)NCc2ccccn2)cc2c(=O)n3ccccc3nc21 | / | -0.05
CN(Cc1ccccc1)C(=O)CSc1nc(-c2ccc3c(c2)OCO3)nc2cc(=O)[nH]n12 | 26* | /
CCCc1nn2c(=O)cc(COc3cc(C)ccc3C)nc2s1 | 0.21 | 0
O=C(Cn1ncc2ccsc2c1=O)NCc1ccco1 | 1.8 | 0.3
COc1ccc(-c2csc3ncnc(NCCc4ccco4)c23)cc1 | 1.4 | /
CCOc1ccc(C2CC(=O)N3CN(Cc4cccnc4)CSC3=C2C#N)cc1 (stereo not given) | -2.2 | 6.8*
C=CCNC(=O)Nc1ccc2nc3c4ccccc4c4ccccc4c3nc2c1 | / | 21*
CCCNC(=O)Nc1ccc2c(c1)oc(=O)n2CC | 0.43 | /
Cc1ccc(S(=O)(=O)N2CCCC2c2cccs2)cc1 (stereo not given) | -0.85 | 0.5
Nc1ccc2nc(SCC(=O)Nc3ccc4nc(SCC(=O)NC5CC5)sc4c3)sc2c1 | / | 19*
CC(=O)Oc1ccc(C2Nc3ccc(C(=O)O)cc3C3C=CCC32)c(OC(C)=O)c1 (stereo not given) | / | 5.1*
COc1cccc2c1Oc1nc(-c3ccc(Br)cc3)[nH]c(=O)c1C2 | 0.47 | -0.14
SMILES | HIV TAR-Tat | CDC25B-CDK2 inh
O=C(Nc1ccc2nc3c4ccccc4c4ccccc4c3nc2c1)N(CCO)c1ccccc1 | / | -2
O=S(=O)(c1cccc(Cl)c1)N1CCC(N2CCOCC2)CC1 | 1.9 | /
CCOC(=O)c1nnsc1NC(=O)N1CCN(c2ncccn2)CC1 | 0.39 | /
COc1ccc2c(c1)CCc1c-2n[nH]c1C(=O)NCCCN1CCCC1=O | 1.3 | /
Cc1cc(O)c2c(c1O)C(=O)c1c(O)cc(C)c(O)c1C2=O | 0.53 | /
CC(=O)C[n+]1cccc2cccc(O)c21 | / | 2.2
CCOc1cc(C2c3c(-c4cc(C)ccc4O)n[nH]c3C(=O)N2CCOC)ccc1O (stereo not given) | -3 | -0.6
CC1O[P+]2(OC1C)OC(C)C(C)O2 (stereo not given) | / | 5.2*
O=C(c1ccc(N2CCOc3ccc(Cl)cc32)s1)N1CCCC1 | 0.2 | /
Cc1c(C(=O)O)sc2ncnc(NCC3CCCO3)c12 (stereo not given) | 2.1 | /
COc1c(O)cc2c(c1O)[C@@H]1O[C@H](CO)[C@@H](O)[C@H](O)[C@H]1OC2=O | 1.9 | /
CN(/C=C/c1nnnn1-c1ccccc1)c1ccccc1 | / | -1.1
O=C(NCCCSCc1ccco1)Nc1ccc(F)cc1 | 1.4 | -0.68
CN1C(=O)c2cc(C(=O)NCCCN3CCCC3=O)nn2CC1(C)C(=O)NC1CCCC1 (stereo not given) | -0.31 | /
CN1CSC2=C(C#N)C(c3ccccc3)CC(=O)N2C1 (stereo not given) | 0.4 | 4.1
CC(C)c1nnc(N2C(=O)c3oc4ccccc4c(=O)c3C2c2cccs2)s1 (stereo not given) | / | -6
CN(C)c1ccc(NC(=O)CCCC(=O)O)cc1 | 1.7 | -4.2
Nc1ccc(-c2nc3c(Cl)c(N)ccc3[nH]2)cc1 | 3.7* | -7.5
COc1cccc(C[C@H]2NC[C@H](O)[C@H]2OC(C)=O)c1 | 3.8* | /
